Molecules are shown by their SMILES. Values joined by “and” are separate entries in the source; they are usually repeats but may differ in a detail not shown here. Equal values may be shown once. Records with an inconclusive call do not appear. Active and inactive are the calls of the source. Unless noted, calls follow the shape of the full dose curve.

Androgen receptor (Homo sapiens), sequence (P10275 whole entry, looked up): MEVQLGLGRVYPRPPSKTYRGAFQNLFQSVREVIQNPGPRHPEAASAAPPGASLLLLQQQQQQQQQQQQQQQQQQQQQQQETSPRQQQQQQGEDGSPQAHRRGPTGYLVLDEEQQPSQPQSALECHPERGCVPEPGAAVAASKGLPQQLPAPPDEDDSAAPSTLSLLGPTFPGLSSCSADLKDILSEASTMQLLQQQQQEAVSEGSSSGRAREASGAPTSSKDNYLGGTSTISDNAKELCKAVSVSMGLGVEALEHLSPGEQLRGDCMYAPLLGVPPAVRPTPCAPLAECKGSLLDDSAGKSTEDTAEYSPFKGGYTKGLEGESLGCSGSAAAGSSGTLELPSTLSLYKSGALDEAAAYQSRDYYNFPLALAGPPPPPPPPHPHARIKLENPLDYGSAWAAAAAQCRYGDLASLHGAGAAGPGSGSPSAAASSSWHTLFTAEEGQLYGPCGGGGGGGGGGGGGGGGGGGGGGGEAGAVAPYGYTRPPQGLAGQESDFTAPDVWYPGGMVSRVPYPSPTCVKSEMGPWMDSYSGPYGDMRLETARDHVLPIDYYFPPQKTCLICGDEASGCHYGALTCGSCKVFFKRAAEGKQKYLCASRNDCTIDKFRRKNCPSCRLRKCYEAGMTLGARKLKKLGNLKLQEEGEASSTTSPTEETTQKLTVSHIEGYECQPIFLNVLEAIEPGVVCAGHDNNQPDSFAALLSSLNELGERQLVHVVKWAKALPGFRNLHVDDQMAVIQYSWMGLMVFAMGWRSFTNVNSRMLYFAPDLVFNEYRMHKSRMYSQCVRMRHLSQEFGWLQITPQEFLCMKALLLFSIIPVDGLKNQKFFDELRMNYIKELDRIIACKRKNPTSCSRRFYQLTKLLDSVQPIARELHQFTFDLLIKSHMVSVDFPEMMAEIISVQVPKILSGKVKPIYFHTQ
Bile acid receptor (Homo sapiens), sequence (Q96RI1 whole entry, looked up): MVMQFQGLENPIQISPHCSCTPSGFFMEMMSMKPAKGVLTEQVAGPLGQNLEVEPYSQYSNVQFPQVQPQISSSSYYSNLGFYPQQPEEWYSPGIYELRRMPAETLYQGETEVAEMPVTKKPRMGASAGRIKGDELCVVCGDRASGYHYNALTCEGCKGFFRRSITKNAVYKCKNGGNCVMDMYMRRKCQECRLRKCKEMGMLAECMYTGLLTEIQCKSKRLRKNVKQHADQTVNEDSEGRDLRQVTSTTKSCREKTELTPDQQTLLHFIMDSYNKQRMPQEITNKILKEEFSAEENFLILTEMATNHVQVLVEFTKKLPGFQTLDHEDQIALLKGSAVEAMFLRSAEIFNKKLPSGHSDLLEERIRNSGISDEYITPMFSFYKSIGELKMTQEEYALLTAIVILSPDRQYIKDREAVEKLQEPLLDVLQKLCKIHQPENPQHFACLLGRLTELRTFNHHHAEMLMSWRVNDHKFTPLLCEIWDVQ
Estrogen receptor (Homo sapiens), sequence (P03372 whole entry, looked up): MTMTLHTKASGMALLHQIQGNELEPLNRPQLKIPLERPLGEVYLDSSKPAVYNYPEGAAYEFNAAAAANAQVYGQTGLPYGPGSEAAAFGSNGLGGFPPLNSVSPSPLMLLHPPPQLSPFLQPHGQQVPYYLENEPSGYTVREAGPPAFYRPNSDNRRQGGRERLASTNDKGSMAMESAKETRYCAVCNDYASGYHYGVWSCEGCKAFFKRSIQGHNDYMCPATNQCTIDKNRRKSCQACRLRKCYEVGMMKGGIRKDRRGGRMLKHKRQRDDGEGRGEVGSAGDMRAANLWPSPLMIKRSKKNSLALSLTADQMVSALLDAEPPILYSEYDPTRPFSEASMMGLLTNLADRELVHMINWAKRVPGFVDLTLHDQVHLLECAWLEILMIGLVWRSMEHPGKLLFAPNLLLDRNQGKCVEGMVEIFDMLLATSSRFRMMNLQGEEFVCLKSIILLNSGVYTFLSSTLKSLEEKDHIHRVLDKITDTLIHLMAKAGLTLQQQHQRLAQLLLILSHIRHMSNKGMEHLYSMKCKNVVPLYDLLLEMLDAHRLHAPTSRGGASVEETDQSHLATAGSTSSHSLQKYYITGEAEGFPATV

The first test addresses Estrogen receptor (Homo sapiens) (UniProt P03372). The test can be described thus: qHTS assay for small molecule antagonists of estrogen receptor alpha signaling (AID 588513; active = well fitted curve in the direction sought with a large enough effect in the signal ratio, with a control signal flat, not every such curve was filed as active; the % refers to the signal ratio; also: % is scaled to controls: 0 for no effect and ±100 for the full control effect). As to conditions: ER-alpha-UAS-bla HEK293, beta-lactamase ratio, antagonist mode; series mostly up to 76.9 µM; activity, negative = inhibition: at the top concentration. The essentials:
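ER-alpha-UAS-bla GripTite HEK 293 cells in 2% charcoal/dextran-treated FBS medium; compounds titrated (1:2, duplicate), then stimulated with 0.5 nM 17-beta-estradiol for 18 h at 37C. CCF4 beta-lactamase fluorescence; Hill-fit IC50 and efficacy.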
For the compound `CC1(C)[C@@H]2CC[C@@]1(C)C(=O)C2`, the “activity, negative = inhibition” value is 3.07% (inactive).

As for `Nc1ccc(S(=O)(=O)Nc2nccs2)cc1`, the “activity, negative = inhibition” value is 8.81% (inactive).

For `CC12CCC(CC1)C(C)(C)O2`, the “activity, negative = inhibition” value was 15.9% (inactive).

Take `CCCCC(CC)COC(=O)c1ccccc1O` (centres undefined): the “activity, negative = inhibition” value is -5.74% (inactive).

As for `[Cl][In]([Cl])[Cl]`, the “activity, negative = inhibition” value is 20.6% (inactive).

Another test has the same target. The test can be described thus: qHTS assay for small molecule agonists of estrogen receptor alpha signaling (AID 588514).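 Also: 0% = vehicle only and 100% = reference agonist; nearly all actives have a fitted effect of over 70% in size.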 As to conditions: ER-alpha-UAS-bla HEK293, beta-lactamase ratio, 18 h, percent of full estradiol response, vehicle zero; series mostly up to 76.8 µM; activation: at the top concentration. The essentials: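 Reporter-gene assay. […] controls beta-lactamase in HEK 293 GripTite cells; after 18 hrs with compound, CCF4 substrate is added for 2 hrs and fluorescence is read.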
In general terms: In qHTS, concentration-response curves come from the screen itself.
`Cc1cccc(Nc2cc(Cl)nc(SCC(=O)O)n2)c1C`: the “activation” value was 2.33% (inactive).

With `COc1ccccc1O`, the result was inactive.

Consider `NC(=O)N/N=C/c1ccc([N+](=O)[O-])o1`, for which the outcome was inactive.

As to `CC1(C)[C@@H]2CC[C@@]1(C)C(=O)C2`, the “activation” value is 5.64% (inactive).

In the case of `Nc1ccc(S(=O)(=O)Nc2nccs2)cc1`, the “activation” value is -1.16% (inactive).

With `CC12CCC(CC1)C(C)(C)O2`, the “activation” value was -3.85% (inactive).

With `CCCCC(CC)COC(=O)c1ccccc1O` (centres undefined), the “activation” value was 5.41% (inactive).

For the compound `[Cl][In]([Cl])[Cl]`, the “activation” value is -6.13% (inactive).

Another test has as its target Androgen receptor (Homo sapiens) (UniProt P10275). Kind of test: qHTS assay for small molecule agonists of androgen receptor signaling (AID 588515; active = well fitted curve in the direction sought with a large enough effect in the signal ratio, with a control signal flat; the % refers to the signal ratio; also: % is scaled to controls: 0 for no effect and ±100 for the full control effect). As to conditions: AR-UAS-bla HEK293, beta-lactamase ratio, agonist 16 h; stronger effect = higher value. The essentials: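 EC50 and efficacy came from Hill fits of titrations (up to 92 uM) normalized to 30 nM R1881 as 100% and DMSO as 0%. Compound exposure was 16 h at 37 C on AR-UAS-bla HEK293 cells, with a 405/460/530 nm CCF4 fluorescence read.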
On to `Cc1cccc(Nc2cc(Cl)nc(SCC(=O)O)n2)c1C`, for which the activation is 4.07% (inactive).

For the compound `NCCNCCNCCNCCN`, the activation was 15.1% (inactive) and -3.31% (inactive).

Regarding `CC(O)COc1ccccc1` (centres undefined), the activation was 4.06% (inactive).

The target of a further test is Bile acid receptor (Homo sapiens) (UniProt Q96RI1). Kind of test: qHTS assay for small molecule antagonists of farnesoid X receptor signaling (AID 588526). Also: % is scaled to controls: 0 for no effect and ±100 for the full control effect. The following applies: HEK293T FXR-UAS-bla, beta-lactamase ratio, antagonist mode; series mostly up to 76.7 µM; activity change, negative = inhibition: at the top concentration. The essentials:
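Beta-lactamase reporter antagonist mode: HEK293T FXR-UAS-bla cells, titrated compound, CDCA stimulation, 16 h 37 C, CCF4 dye 2 h RT. Data normalized to CDCA 50 uM and DMSO; Hill-fit IC50.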
Turning to `COc1ccccc1O`, the result was inactive.

Regarding `CCOC(=O)c1ccc(O)cc1`, the “activity change, negative = inhibition” value is 2.34% (inactive).

As to `O=C1c2c(O)cccc2Cc2cccc(O)c21`, the “activity change, negative = inhibition” value is -3.14% (inactive).

For the compound `Cc1cc(CC(=O)O)n(C)c1C(=O)c1ccc(Cl)cc1`, the “activity change, negative = inhibition” value is -9.68% (inactive).

Turning to `CC(O)CN(CCN(CC(C)O)CC(C)O)CC(C)O` (centres undefined), the “activity change, negative = inhibition” value was 0.594% (inactive).

On to `CC(O)COc1ccccc1` (centres undefined), for which the “activity change, negative = inhibition” value was 8.39% (inactive).

Take `CC12CCC(CC1)C(C)(C)O2`: the “activity change, negative = inhibition” value is 2.39% (inactive).

Turning to `CCCCOC(=O)c1ccc(O)cc1`, the “activity change, negative = inhibition” value is -5.58% (inactive).

Regarding `CCCc1c(OCCCCc2nn[nH]n2)ccc(C(C)=O)c1O`, the “activity change, negative = inhibition” value was -5.1% (inactive).

Take `NCCNCCNCCN`: the “activity change, negative = inhibition” value is -4.49% (inactive).

The target of the next test is Glucocorticoid receptor (Homo sapiens) (UniProt P04150). Kind of test: qHTS assay for small molecule agonists of glucocorticoid receptor signaling (AID 588532; active = well fitted curve in the direction sought with a large enough effect in the signal ratio, with a control signal flat; the % refers to the signal ratio;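 also: 100% = dexamethasone at 0.1 µM and 0% = DMSO only wells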). The following applies: HeLa MMTV-bla, beta-lactamase ratio, agonist, 18 h; stronger effect = higher value; percent of dexamethasone control, DMSO zero. The essentials: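 Quantitative HTS using CellSensor MMTV-bla HeLa cells in charcoal/dextran-treated serum; compounds tested up to 92 uM. After 18 h at 37 C, CCF4 dye reported reporter induction.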
Glucocorticoid receptor (Homo sapiens), sequence (P04150 whole entry, looked up): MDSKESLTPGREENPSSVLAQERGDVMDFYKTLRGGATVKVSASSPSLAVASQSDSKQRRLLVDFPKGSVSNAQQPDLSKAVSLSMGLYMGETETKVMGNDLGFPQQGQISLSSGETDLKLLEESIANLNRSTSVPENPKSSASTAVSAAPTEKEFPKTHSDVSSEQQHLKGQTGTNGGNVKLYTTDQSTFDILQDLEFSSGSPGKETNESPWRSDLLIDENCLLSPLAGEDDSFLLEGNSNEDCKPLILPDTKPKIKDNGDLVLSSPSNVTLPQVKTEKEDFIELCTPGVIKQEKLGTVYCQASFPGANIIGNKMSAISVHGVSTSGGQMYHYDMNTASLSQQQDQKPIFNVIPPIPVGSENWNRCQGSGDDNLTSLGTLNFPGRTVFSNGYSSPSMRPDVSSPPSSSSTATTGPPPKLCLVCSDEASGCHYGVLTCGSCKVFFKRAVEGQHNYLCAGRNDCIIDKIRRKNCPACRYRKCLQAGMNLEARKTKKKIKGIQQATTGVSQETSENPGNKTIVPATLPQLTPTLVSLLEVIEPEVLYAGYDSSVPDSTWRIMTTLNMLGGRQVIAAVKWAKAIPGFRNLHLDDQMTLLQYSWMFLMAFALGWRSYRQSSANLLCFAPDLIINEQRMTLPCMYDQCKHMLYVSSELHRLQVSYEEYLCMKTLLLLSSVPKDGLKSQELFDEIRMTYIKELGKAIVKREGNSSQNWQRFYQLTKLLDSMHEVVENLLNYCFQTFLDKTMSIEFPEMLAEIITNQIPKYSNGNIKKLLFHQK
Turning to `Cc1cccc(Nc2cc(Cl)nc(SCC(=O)O)n2)c1C`, the activation was -9.26% (inactive).

`COc1ccccc1O`: the activation is 0.59% (inactive) and 4.92% (inactive) and -0.396% (inactive).

Consider `Cc1cc2nc3c(=O)[nH]c(=O)nc-3n(C[C@H](O)[C@H](O)[C@H](O)CO)c2cc1C`, for which the activation was -14% (inactive).

Consider `Oc1cccc(O)c1`, for which the activation was 1.81% (inactive).

Regarding `O=C1c2c(O)cccc2Cc2cccc(O)c21`, the activation was -1.63% (inactive).

For the compound `O=C1O[C@H]([C@@H](O)CO)C(O)=C1O`, the activation was 1.61% (inactive) and 16.4% (inactive).

Turning to `Cc1cc(CC(=O)O)n(C)c1C(=O)c1ccc(Cl)cc1`, the activation is -2.23% (inactive).

On to `CC(O)CN(CCN(CC(C)O)CC(C)O)CC(C)O` (centres undefined), for which the activation was -7.72% (inactive).

For `NC(=O)N/N=C/c1ccc([N+](=O)[O-])o1`, the activation is -5.85% (inactive) and -2.6% (inactive).

With `CC1(C)[C@@H]2CC[C@@]1(C)C(=O)C2`, the activation was 6.36% (inactive).

For the compound `NCCNCCNCCNCCN`, the activation is -3.86% (inactive) and -5.35% (inactive).

`Nc1ccc(S(=O)(=O)Nc2nccs2)cc1`: the activation was -6.26% (inactive).

With `CC(O)COc1ccccc1` (centres undefined), the activation was -13.7% (inactive).

Take `CC12CCC(CC1)C(C)(C)O2`: the activation was -0.499% (inactive).

As for `CCCCC(CC)COC(=O)c1ccccc1O` (centres undefined), the activation is -10.3% (inactive).

For the compound `CCCCOC(=O)c1ccc(O)cc1`, the activation is -4.25% (inactive) and 1.71% (inactive).

With `CCCc1c(OCCCCc2nn[nH]n2)ccc(C(C)=O)c1O`, the activation was -8.74% (inactive).

As for `NCCNCCNCCN`, the activation was 21.8% (inactive).

The values are drawn from PubChem BioAssay (NCATS).
